The list is not random: actives were taken first. Their share in the collection is about 3.4%.
GPR151 activ = activators of human GPR151, primary screen, cell-based, PathHunter beta-arrestin, luminescence. G-protein coupled receptor 151 (Homo sapiens), Q8TDV0. PathHunter beta-arrestin GPR151 cells. activation, % at 11.2 µM. 1% of 650,000 active. AID 1508602, 2020; in the data active means activation above about 4.9%;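 further: 0% = median of compound wells and 100% = cells with positive control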
FBW7 activator = FBW7 E3 ligase activators, primary screen, biochemical, AlphaScreen, human; AID 1259310, 2017; 0.13% of 650,000 active; AlphaScreen FBW7–phospho-cyclin E peptide binding, activator screen; normalized activity (activation), % at 26.1 µM; F-box/WD repeat-containing protein 7 (Homo sapiens), Q969H0; in the data active means normalized activity above about 1.9%;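 further: purified mutant Fbw7 with reduced substrate affinity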
TEAD-YAP block = TEAD-YAP interaction inhibition, primary screen, TEAD-YAP interaction inhibitor project, luminescence, HEK-TIYL cells | inhibition, % at 9.12 µM | AID 1259422, 2018 | TEAD-Gal4/YAP UAS-luciferase luminescence | 1.4% of 640,000 active; in the data active means inhibition above about 32%;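 further: 0% = median of test compound wells and 100% = reference inhibitor wells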
MITF primary = MITF inhibitors, primary screen, biochemical, AlphaScreen, human; Microphthalmia-associated transcription factor (Homo sapiens), O75030; 0.91% of 650,000 active; AlphaScreen MITF homodimerization, bead proximity signal; inhibition, % at 2.6 µM; in the data active means inhibition above about 50%;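 further: 0% = vehicle wells with protein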
Target sequence (O75030 whole entry, looked up): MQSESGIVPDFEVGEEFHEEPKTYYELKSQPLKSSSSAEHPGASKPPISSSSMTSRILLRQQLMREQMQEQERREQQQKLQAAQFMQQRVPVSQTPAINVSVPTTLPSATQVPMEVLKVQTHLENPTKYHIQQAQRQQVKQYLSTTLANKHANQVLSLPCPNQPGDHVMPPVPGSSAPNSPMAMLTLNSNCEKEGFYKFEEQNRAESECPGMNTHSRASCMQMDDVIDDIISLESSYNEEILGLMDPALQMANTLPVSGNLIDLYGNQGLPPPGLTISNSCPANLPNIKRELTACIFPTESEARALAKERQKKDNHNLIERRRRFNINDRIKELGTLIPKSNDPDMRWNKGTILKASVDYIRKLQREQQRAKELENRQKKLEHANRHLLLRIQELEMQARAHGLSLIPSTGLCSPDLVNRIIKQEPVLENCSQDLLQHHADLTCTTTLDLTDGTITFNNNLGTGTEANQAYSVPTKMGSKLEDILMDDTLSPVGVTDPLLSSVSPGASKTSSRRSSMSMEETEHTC
Numbers without * were called inactive; . = no result shown.

SMILES	GPR151 activ	FBW7 activator	TEAD-YAP block	MITF primary
COc1ccc(CNC(=O)c2ccc3c(c2)CC(c2nc4ccc(-c5ccnc(N)n5)cc4[nH]2)CO3)cc1 (centres undefined)	1.4	7.5*	11.6	-1.9
Cc1csc(-c2cnn3c(N4CCN(C)CC4)ccnc23)c1	-1.0	-0.5	32.5*	-12.9
CCOC(=O)/C(C(N)=O)=C(\O)C(=O)/C=C(\O)c1ccc(C)cc1	0.9	-0.2	-4.9	0.0
CCOC(=O)c1cccc(NC(=O)CCC2CCCCC2)c1	-1.4	2.1*	-9.2	12.1
Cc1ccc(NC(=S)N2CCN(c3ccccn3)CC2)c(C)c1	0.8	0.1	-3.3	13.1
Cc1cc(Cn2cnc3ccccc32)c(C)cc1Cn1cnc2ccccc21	0.5	0.0	35.9*	8.3
CCOC(=O)CNC(=O)CSc1nc2sc3c(c2c(=O)[nH]1)CCC(C)C3 (centres undefined)	-2.2	0.5	89.1*	-1.1
c1cncc(-c2nc3c4ccccc4nc(NCCCN4CCCCCC4)n3n2)c1	-0.1	0.0	69.1*	-8.3
Cc1ccc(C(=O)N/N=C\c2cccc(OC(=O)c3ccco3)c2)cn1	1.7	2.2*	1.2	-9.3
CCC(=O)Nc1ccc2oc(-c3cccc(C)c3)nc2c1	-6.5	-0.1	82.1*	8.3
C=CCN1C(=O)C(=O)c2cc(Br)ccc21	0.2	0.1	61.5*	15.6
Cc1[nH]c2c(C(=O)NCC3Cc4c(F)ccc(-c5ncccn5)c4O3)cccc2c1C (centres undefined)	2.3	-0.1	32.5*	9.1
COc1cccc2sc(=NC(=O)c3ccc([N+](=O)[O-])o3)n(C)c12	4.8	0.0	-1.9	-0.2
C=CCN1C(=O)/C(=C\c2ccc(-c3cccc(C(=O)O)c3)o2)C(=O)NC1=S	0.7	-0.5	0.0	63.6*
CCCC(=O)Nc1ccc(Cl)c(C(F)(F)F)c1	2.2	0.5	14.4	10.0
N#Cc1ccc(-c2ccccc2)nc1SCc1ccccc1F	2.0	0.1	43.0*	-7.5
COc1ccc(C(NC(C)=O)c2c(O)ccc3ccccc23)cc1 (centres undefined)	0.9	-0.2	62.2*	-1.0
O=C(CSc1nnc(-c2cccnc2)s1)Nc1ccnc2ccccc12	-0.5	-0.4	47.8*	-10.8
O=C(Oc1ccccc1)c1cc2cc(Br)cc(Br)c2oc1=O	0.9	0.0	-1.6	8.0
CCOc1ccc(NC(=O)CCN2CCN(CCO)CC2)cc1	1.8	-0.3	-6.1	2.4
Cc1ccc(C)c(OCC(=O)Nc2ccccc2C(N)=O)c1C	-1.9	0.6	48.3*	9.3
Cc1cc(C)nc(SCC(=O)OC2CC(C)CCC2C(C)C)n1 (centres undefined)	2.2	-0.1	13.2	1.7
CCOc1ccc(CN2CCc3nnc(CNC(=O)COc4ccccc4)n3CC2)cc1	-0.2	0.0	1.6	-4.3
CC(C)(C)c1ccc(S(=O)(=O)N2CCSCC2)cc1	-0.2	0.0	-1.4	6.9
NNC(=O)c1cncn1-c1ccccc1	0.0	-0.1	37.1*	-16.0
SMILES	GPR151 activ	FBW7 activator	TEAD-YAP block	MITF primary
CCCNc1nc(Nc2nc3ccccc3n2C)nc2c1ncn2-c1ccccc1	3.9	-0.2	54.6*	-48.8
CC(=O)OC[C@H]1O[C@H](C#CC2=CCCCC2)C=C[C@@H]1OC(C)=O	2.3	-0.1	.	-4.4
O=c1c2ccccc2nc(/C=C/c2cn(Cc3ccccc3)c3ccccc23)n1Cc1ccccc1	1.2	0.0	-10.9	-2.5
Cc1ccc(/C=C2\SC(=S)N(C)C2=O)o1	1.9	-0.5	11.9	6.3
CCc1c(C)sc2ncn(C3CCN(C(=O)Cc4ccsc4)CC3)c(=O)c12	2.4	-0.3	45.3*	-7.8
COc1ccc(-c2cc(Nc3cc(OC)c(OC)c(OC)c3)nc(N)n2)cc1	1.5	0.1	40.9*	-17.2
COc1ccc2cc3c(N)nn(C(=O)c4cccnc4)c3nc2c1	-0.3	-0.1	32.3*	-11.5
CC(=N/O)/C(C)=N\NC(=O)c1ccccn1	-5.1	0.1	44.6*	4.2
CNC(=O)NC(=O)C(C)N1CCN(c2ccccn2)CC1 (centres undefined)	1.1	0.6	-5.2	15.2
COc1cc(/C=C2/NC(=S)NC2=O)ccc1OCc1ccc(C(=O)O)cc1	-1.5	0.6	3.9	7.8
N#Cc1c(NCCN)nc(-c2ccco2)c2c1CCCC2	0.5	-0.2	34.5*	-9.8
